# Source: PubChem BioAssay
# A selection: hits, their analogues and other compounds. The true share with any hit is near 2.9%.
# LDHA inh: blocks human lactate dehydrogenase A | P00338 | activity change, % (values are at about 110 or 230 µM) | purified LDHA, NADH/diaphorase-resazurin fluorescence; stronger effect = lower value | actives 0.15% (n = 480,000); in the data active = activity change below about -30%; inconclusive = mostly about -25% to -30%;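 also: plate controls were DMSO wells for no effect and wells without enzyme for full effect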
#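 Resorufin fluorescence (ex540/em590), read at 0 and 20 min after diaphorase/resazurin addition, reports the NADH left after a 5 min room-temperature reaction of 2 nM human LDH5 with 0.06 mM NADH and 0.2 mM pyruvate.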
# p53 reactivator: mutant p53 re-activation in reporter cells. H1299 p53-A138V BP100-luciferase reporter, luminescence, 24 h. Potency, µM (highest dose often 92.2 µM), inactives show at the top dose activity change, positive = activation, most hits filed as activators. actives 0.063% (n = 320,000); also: potency is read from the fitted curve at half-maximal effect; % of control where 0% means no effect; nearly all actives have a fitted effect of over 45% in size
#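 p53-null H1299 cells stably carrying temperature-sensitive p53-A138V and a BP100-luciferase reporter were pinned with compounds (4-point, 1:5 series) and held 24 hrs at 37 deg C. Luminescence was read 10 min after detection reagent.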
# GLP-1R agonist: activates the human GLP-1 receptor. actives 0.007% (n = 380,000). HEK293 GLP-1R CRE-luciferase, luminescence, 4-6 h; cells express a hypersensitive GLP-1R form. Potency, µM (top dose mostly 45.6 µM), for the others: at the highest dose activation, actives largely listed as activators. P43220; also: potency is read from the fitted curve at half-maximal effect; % of control where 0% means no effect
# Target sequence (P43220 whole entry, looked up): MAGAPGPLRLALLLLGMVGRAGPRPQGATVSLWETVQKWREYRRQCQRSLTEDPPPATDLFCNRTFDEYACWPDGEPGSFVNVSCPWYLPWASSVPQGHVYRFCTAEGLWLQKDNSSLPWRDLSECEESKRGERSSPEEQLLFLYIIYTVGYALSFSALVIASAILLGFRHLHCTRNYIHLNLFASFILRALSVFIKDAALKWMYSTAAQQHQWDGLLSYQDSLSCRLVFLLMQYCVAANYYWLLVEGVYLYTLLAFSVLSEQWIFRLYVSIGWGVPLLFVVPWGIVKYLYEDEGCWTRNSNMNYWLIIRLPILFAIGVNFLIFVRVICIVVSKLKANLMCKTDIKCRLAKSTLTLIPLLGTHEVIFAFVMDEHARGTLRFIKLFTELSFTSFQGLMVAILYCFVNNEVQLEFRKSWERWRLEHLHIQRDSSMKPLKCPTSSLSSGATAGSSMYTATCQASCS
# ClpP mod: qHTS Assay for Activators of ClpP; purified B. subtilis ClpP, FRET peptide cleavage, 20 min; Potency, µM (series often up to 57.5 µM), for the others: top-dose activity change, negative = active; actives 1.9% (n = 340,000); AID 651965, 2013; active = well fitted falling curve with a large enough effect; inconclusive = small, poorly fitted or top-dose-only effect; inactive = no such curve, though single readings can be large or run the other way; also: potency is read from the fitted curve at half-maximal effect; the source files actives as falling curves though it sought activators and does not explain the sign; nearly all actives have a fitted effect of over 65% in size
# Target sequence (P80244 whole entry, looked up): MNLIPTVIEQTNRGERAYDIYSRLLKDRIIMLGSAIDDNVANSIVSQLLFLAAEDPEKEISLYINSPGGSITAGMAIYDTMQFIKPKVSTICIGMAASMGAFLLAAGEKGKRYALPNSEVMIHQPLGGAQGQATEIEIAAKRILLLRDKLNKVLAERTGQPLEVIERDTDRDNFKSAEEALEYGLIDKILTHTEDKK
#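 Buffer: 100 mM Tris/HCl pH8, 100 mM KCl, 0.05% low protease BSA, 2.5% glycerol, 0.01% Tween-20. ClpP 10 microg/mL final; 20 min RT; delta FRET normalized to ADEP and DMSO controls.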
# GLP-1R inv ag: acts as inverse agonist at human GLP-1 receptor; actives 1.6% (n = 410,000); AID 624417; HEK293 GLP-1R CRE-luciferase, luminescence, 24 h; GLP-1R form is constitutively active; Potency, µM (series often up to 38.3 µM), inactives show at the highest dose activity change, negative = inhibition, actives largely listed as inhibitors; P43220; also: potency is read from the fitted curve at half-maximal effect; % is scaled to controls: 0 for no effect and ±100 for the full control effect; nearly all actives have a fitted effect of over 55% in size
#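 Inverse agonism was detected as reduced cAMP-driven luciferase luminescence after 24 h compound treatment. The cells were HEK293 clones expressing constitutively active human GLP-1R with the reporter. Reporter-only and GPR119 cell lines served as counterscreen controls.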
# HEK293 tox: cytotoxicity counter-screen for GLP-1 receptor inverse agonists; HEK293 cAMP-luciferase reporter cells, luminescence, 24 h; Potency, µM (series often up to 38.3 µM), inactives show top-dose activity change, negative = inhibition, usual class: inhibitors; actives 0.13% (n = 410,000); AID 624418;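 also: loss of luciferase light is scored as toxicity; potency is read from the fitted curve at half-maximal effect; % is scaled to controls: 0 for no effect and ±100 for the full control effect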
#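 Step one: seed cells (200 cells/uL, DMEM with 10% Nu serum, 1% pen-strep). Step two: 12-hour incubation at 37 deg C. Step three: pin 23 nL compound, incubate 24 hr. Step four: add luciferase reagent, read luminescence 12 min later.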
# * = called active by the depositor; ? = inconclusive; · = not tested or not shown; ! = not active in a repeat. Unless noted, calls follow the shape of the dose curve; as a rule, active = well fitted curve in the direction sought with a large enough effect; inconclusive = small, poorly fitted or top-dose-only effect, or another doubt; inactive = no such curve, though single readings can be large; an effect the other way counts as inactive or inconclusive.
SMILES,LDHA inh,p53 reactivator,GLP-1R agonist,ClpP mod,GLP-1R inv ag,HEK293 tox
CCOc1ccc(NC(=O)NCCCn2c(C)nc3cc(C)c(C)cc32)cc1,-13,-6%,0%,-1%,-17%,2%
Clc1ccc(-c2nnc(-c3ccc4ccccc4c3)o2)cc1,-2,·,1%,2%,16%,0%
O=C(NCCc1cccs1)c1ccc(Cl)c(Cl)c1,-3,17%,12%,2%,?,2%
NC(=O)N/N=C/c1cc(F)cc(F)c1,-1,-2%,15%,·,28%,3%
Cc1ccc(NC(=O)Cn2c(=O)n(Cc3ccc(C(=O)NCc4ccc5c(c4)OCO5)cc3)c(=O)c3ccccc32)cc1,1,·,1%,22µM*,14%,-1%
CCCCNC(=O)Cn1c(=O)n(C)c2ccccc21,-5,-10%,0%,1%,4%,-5%
COc1cccc(/C=N/Nc2nc3ccccc3n3cnnc23)c1,-1,1%,-5%,-6%,16%,-3%
CCOc1cc2c(C#N)c(N3CCOCC3)nc(N)c2c(N)n1,6,2%,?,32µM*,145%,21%
CNc1ccccc1C(C)(C)c1cc(-c2cccc([N+](=O)[O-])c2)no1,4,7%,13%,·,?,-6%
CCOC(=O)C1CCN(C(=O)c2cc3c(ccc4ccccc43)o2)CC1,-4,-7%,18%,-7%,13%,0%
CCN1CCN(C(=O)c2ccccc2NC(=O)c2ccc(Cl)cc2)CC1,-5,23%,-6%,-1%,21%,8%
O=C(COC(=O)[C@@H]1CCCN1C(=O)c1cccs1)Nc1cccc([N+](=O)[O-])c1,-4,0%,17%,·,19%,3%
CC(=O)NC12CC3CC(C1)CC(C(=O)NCCSCc1ccccc1)(C3)C2,1,·,·,·,·,·
CCOc1ccc(OCC)c(NC(=O)C2CCCN(S(=O)(=O)c3cccs3)C2)c1 (configuration not stated),-2,-6%,-2%,-4%,?,-6%
COc1ccc(-c2nc(C#N)c(NCc3ccc(C)cc3)o2)cc1OC,-2,·,?,32µM*,103%,-1%
C[n+]1ccc(/C=C/c2ccc(Br)cc2)cc1,-32*,0%,-4%,?,-6%,-29%
COc1ccc(NC(=O)Nc2nnc(-c3cccs3)s2)cc1,-1,27%,1%,-5%,3%,-2%
Cn1c(NCCO)nc2c(c1=O)C1(CCCC1)Cc1ccccc1-2,11,·,·,·,·,·
Nc1c(S(=O)(=O)c2cc(Cl)ccc2Cl)c2nc3ccccc3nc2n1CCN1CCOCC1,-5,-4%,1%,?,-19%,8%
CCCn1c(C2CCCN2c2nc(-c3cccc(Br)c3)cs2)nc2ccccc21 (configuration not stated),1,·,6%,-2%,?,4.5µM*
CCOc1ccc2[nH]c3c(N4CCN(c5ccccn5)CC4)ncnc3c2c1,2,-31%,-17%,28µM*,?,?
CCOc1ccc(-n2nc(CO)c(C(=O)NCc3ccccn3)n2)cc1,5,·,·,11µM*,-3%,2%
CN(CC(N)=O)C(=O)CCc1ncc(-c2c(F)cccc2F)o1,3,·,·,·,·,·
CCC(=O)Nc1ccc2c(c1)C(=O)N(C)C2=O,-4,-2%,0%,28µM*,2%,8%
CCCCc1c(-c2ccc(OC)c(OC)c2)ncn1CCc1ccccc1OC,4,·,-5%,-29%,?,0%
SMILES,LDHA inh,p53 reactivator,GLP-1R agonist,ClpP mod,GLP-1R inv ag,HEK293 tox
CN(C)S(=O)(=O)c1ccc(NC(=O)c2cc(-c3cccs3)nc3ccccc23)cc1,-4,-2%,-17%,16µM*,0%,-5%
CC1=NN(C(=O)c2ccccc2Cl)C(O)(c2ccccc2)C1 (configuration not stated),-9,-38%,0%,·,?,-14%
O=C(NCCC1=CCCCC1)c1ccc(Cl)c(S(=O)(=O)N2CCCCC2)c1,0,3%,8%,-5%,3.5µM*,2%
Cc1ccc(NC(=O)Cn2c(=O)n(Cc3ccc4c(c3)OCO4)c(=O)c3ccccc32)cc1,-1,·,-1%,8%,0%,2%
FC(F)(F)c1cc(-c2cccs2)nc(-n2cc(Cl)cn2)n1,1,-2%,-2%,32µM*,?,-1%
COc1cc(/C=C/C(=O)OCC(=O)Nc2c(C)n(C)n(-c3ccccc3)c2=O)ccc1OCC#N,-2,1%,0%,3%,7%,0%
CCOc1nc(-c2ccccc2)ccc1-c1noc(-c2cccs2)n1,1,5%,-3%,25µM*,0%,-6%
Cc1[nH][nH]c(=O)c1C(c1c(C)[nH][nH]c1=O)c1cn(Cc2ccc(F)cc2)c2ccccc12,18,3%,11%,?,2µM*,?
NC(=O)CSc1ncc(-c2ccc([N+](=O)[O-])cc2)[nH]1,-3,17%,12%,·,15%,-5%
CC1(C)Cc2c(C#N)c(NCCc3ccccc3)nc(-c3ccco3)c2CO1,-2,0%,2%,28µM*,-13%,274%
CC(=O)Nc1ccc(S(=O)(=O)c2c(N)n(CCN3CCOCC3)c3nc4ccccc4nc23)cc1,-4,-2%,-11%,32µM*,4%,0%
CC(C)Cc1ccc(C(=O)NCCOc2ccccc2)o1,0,?,12%,·,11µM*,0%
Cc1cc(Nc2cccc(C(F)(F)F)c2)nc2ccc(NC(=O)c3cccc(Cl)c3)cc12,-12,·,-17%,?,2.8µM*,?
